Measurements published in the supplement of paper PMC11732987, “Enantioselective OTUD7B fragment discovery through chemoproteomics screening and high-throughput optimisation” (Communications Chemistry, 2025).

What was measured:
Test in all cases: log2 ratio of Biotin-Ahx-Ub-VS probe labelling (fragment/DMSO); higher = less target engagement (more negative = stronger competition), active = hit call of the paper (q ≤ 0.05, log2 ratio ≤ -1)
Settings in all cases: compound concentration: 200 uM; treatment time: 3 h
OTUD6B = target: T1, OTUD6B (UniProt Q8N6M0)
T1 sequence (whole entry): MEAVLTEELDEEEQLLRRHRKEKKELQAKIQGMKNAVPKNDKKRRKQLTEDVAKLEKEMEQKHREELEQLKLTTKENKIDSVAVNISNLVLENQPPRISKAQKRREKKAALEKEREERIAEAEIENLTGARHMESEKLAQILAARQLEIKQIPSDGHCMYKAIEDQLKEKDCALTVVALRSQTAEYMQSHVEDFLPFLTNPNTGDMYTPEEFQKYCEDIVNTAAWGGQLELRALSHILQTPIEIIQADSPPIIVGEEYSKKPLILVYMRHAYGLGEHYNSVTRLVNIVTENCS
How it was run: (§1)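 Using Biotin-Ahx-Ub-VS at 0.5 µM final for 1 h, DUBs were labelled in HEK293T lysate (495 µg per sample) that had first been treated in triplicate with fragment at 200 µM or vehicle for 3 h. NeutrAvidin enrichment, LysC and trypsin digestion and diaPASEF LC-MS/MS followed. Spectronaut label-free quantities were global-median-normalised. Values are average log2 fragment/vehicle ratios by unpaired t-test, using proteins with ≥2 unique peptides.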

OTUD7B = target: T2, OTUD7B (UniProt Q6GQQ9)
T2 sequence (whole entry): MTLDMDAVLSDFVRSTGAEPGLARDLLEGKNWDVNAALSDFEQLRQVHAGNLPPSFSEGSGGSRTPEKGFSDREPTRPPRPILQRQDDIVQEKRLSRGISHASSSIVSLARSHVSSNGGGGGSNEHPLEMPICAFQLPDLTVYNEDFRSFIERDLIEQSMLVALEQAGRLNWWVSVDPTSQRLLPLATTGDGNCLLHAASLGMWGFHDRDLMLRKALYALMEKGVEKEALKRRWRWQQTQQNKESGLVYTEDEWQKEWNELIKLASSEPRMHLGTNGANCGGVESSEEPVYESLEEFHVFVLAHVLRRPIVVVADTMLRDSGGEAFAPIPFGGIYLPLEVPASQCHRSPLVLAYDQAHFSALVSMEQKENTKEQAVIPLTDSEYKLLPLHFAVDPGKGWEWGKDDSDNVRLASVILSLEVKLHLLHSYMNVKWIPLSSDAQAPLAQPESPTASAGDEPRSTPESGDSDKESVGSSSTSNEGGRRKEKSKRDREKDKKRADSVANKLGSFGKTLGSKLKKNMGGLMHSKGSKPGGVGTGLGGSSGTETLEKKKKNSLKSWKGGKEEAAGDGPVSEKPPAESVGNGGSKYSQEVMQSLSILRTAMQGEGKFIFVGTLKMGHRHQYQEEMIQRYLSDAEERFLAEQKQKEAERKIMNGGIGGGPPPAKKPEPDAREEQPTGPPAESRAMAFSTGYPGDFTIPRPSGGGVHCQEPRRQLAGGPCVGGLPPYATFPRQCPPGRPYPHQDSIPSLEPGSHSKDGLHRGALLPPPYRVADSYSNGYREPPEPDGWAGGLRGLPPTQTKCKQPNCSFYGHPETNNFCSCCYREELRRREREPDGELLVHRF
How it was run: as §1

PRPF8 = PRPF8 (UniProt Q6P2Q9)
How it was run: as §1

PSMD7 = target: T3, PSMD7 (UniProt P51665)
T3 sequence (whole entry): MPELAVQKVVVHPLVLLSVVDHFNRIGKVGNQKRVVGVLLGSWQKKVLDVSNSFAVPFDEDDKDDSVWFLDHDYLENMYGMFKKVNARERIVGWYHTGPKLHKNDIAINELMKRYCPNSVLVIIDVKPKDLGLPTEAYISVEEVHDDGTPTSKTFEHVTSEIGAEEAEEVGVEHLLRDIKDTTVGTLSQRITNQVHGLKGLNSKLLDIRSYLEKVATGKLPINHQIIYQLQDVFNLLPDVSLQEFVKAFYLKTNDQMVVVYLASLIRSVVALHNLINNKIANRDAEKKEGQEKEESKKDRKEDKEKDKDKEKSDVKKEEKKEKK
How it was run: as §1

UCHL1 = UCHL1 (UniProt P09936)
UCHL1, sequence (P09936 whole entry, looked up): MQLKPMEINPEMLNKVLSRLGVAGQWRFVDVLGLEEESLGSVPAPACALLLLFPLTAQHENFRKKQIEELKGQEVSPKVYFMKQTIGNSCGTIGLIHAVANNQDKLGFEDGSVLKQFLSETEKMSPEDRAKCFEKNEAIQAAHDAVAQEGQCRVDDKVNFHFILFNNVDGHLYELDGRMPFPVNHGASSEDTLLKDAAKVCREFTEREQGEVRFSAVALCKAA
How it was run: as §1

UCHL3 = target: T4, UCHL3 (UniProt P15374)
T4 sequence (whole entry): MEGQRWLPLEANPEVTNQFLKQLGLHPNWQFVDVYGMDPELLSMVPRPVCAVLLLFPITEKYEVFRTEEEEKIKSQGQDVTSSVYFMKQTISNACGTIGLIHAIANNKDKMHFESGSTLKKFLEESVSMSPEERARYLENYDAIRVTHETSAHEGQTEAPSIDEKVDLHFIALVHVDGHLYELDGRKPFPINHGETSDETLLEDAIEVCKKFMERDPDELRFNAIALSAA
How it was run: as §1

UCHL5 = target: T5, UCHL5 (UniProt Q9Y5K5)
T5 sequence (whole entry): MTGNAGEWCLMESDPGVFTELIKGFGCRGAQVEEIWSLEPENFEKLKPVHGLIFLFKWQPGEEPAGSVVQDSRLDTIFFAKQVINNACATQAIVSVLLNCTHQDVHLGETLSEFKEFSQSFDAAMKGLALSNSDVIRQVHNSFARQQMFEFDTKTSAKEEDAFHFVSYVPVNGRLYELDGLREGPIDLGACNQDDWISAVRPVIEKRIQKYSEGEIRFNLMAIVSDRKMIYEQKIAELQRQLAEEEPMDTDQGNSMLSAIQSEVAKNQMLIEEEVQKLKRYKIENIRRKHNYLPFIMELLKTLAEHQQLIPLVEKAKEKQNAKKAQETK
How it was run: as §1

USP10 = USP10 (UniProt Q14694)
USP10, sequence (Q14694 whole entry): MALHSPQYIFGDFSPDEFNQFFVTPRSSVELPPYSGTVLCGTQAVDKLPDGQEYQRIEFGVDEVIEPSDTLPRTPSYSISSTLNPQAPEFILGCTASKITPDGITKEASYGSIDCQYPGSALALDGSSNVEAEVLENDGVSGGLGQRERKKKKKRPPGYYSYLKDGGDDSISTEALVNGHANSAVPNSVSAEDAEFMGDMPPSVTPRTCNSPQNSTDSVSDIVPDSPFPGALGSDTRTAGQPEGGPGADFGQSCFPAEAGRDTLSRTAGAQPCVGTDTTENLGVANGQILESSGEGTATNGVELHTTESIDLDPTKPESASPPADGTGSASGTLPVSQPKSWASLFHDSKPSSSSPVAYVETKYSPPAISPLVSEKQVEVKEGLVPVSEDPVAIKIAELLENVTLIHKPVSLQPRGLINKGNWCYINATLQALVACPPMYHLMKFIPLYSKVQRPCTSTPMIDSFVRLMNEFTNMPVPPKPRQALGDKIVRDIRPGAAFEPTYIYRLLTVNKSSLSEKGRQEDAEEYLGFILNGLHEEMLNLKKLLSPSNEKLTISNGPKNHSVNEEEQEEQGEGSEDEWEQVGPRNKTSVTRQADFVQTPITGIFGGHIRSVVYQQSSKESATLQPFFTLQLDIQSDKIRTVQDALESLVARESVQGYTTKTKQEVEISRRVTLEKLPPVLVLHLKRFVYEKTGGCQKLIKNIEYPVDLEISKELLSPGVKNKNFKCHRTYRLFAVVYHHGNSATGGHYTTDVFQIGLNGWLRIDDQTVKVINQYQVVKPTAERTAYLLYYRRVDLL
How it was run: as §1

USP15 = target: T6, USP15 (UniProt Q9Y4E8)
T6 sequence (whole entry): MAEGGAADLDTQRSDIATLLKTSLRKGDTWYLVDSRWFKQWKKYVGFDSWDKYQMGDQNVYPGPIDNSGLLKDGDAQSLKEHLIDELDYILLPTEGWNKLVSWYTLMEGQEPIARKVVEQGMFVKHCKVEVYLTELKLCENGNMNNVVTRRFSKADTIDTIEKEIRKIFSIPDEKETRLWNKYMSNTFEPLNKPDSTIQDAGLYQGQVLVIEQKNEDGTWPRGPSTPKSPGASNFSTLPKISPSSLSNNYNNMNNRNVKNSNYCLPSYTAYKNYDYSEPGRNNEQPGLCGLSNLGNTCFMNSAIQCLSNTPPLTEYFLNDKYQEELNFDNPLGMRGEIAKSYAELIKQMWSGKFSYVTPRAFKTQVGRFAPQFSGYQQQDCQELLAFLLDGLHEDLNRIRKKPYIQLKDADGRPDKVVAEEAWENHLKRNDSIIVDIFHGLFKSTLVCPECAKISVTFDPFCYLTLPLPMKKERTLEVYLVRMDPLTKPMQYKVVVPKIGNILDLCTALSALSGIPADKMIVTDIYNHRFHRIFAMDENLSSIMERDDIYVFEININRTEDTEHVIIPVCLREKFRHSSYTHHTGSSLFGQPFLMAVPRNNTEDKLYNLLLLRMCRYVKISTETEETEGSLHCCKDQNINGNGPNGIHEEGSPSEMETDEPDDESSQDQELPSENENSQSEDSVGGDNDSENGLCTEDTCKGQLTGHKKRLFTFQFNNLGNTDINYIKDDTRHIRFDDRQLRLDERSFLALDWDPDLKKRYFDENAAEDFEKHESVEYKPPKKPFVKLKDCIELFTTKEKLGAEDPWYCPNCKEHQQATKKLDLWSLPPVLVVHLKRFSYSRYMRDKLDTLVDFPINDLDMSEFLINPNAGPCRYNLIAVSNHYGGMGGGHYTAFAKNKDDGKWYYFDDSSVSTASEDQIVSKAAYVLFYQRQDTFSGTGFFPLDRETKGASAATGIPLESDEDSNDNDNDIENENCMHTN
How it was run: as §1

USP16 = USP16 (UniProt Q9Y5T5)
USP16, sequence (Q9Y5T5 whole entry, looked up): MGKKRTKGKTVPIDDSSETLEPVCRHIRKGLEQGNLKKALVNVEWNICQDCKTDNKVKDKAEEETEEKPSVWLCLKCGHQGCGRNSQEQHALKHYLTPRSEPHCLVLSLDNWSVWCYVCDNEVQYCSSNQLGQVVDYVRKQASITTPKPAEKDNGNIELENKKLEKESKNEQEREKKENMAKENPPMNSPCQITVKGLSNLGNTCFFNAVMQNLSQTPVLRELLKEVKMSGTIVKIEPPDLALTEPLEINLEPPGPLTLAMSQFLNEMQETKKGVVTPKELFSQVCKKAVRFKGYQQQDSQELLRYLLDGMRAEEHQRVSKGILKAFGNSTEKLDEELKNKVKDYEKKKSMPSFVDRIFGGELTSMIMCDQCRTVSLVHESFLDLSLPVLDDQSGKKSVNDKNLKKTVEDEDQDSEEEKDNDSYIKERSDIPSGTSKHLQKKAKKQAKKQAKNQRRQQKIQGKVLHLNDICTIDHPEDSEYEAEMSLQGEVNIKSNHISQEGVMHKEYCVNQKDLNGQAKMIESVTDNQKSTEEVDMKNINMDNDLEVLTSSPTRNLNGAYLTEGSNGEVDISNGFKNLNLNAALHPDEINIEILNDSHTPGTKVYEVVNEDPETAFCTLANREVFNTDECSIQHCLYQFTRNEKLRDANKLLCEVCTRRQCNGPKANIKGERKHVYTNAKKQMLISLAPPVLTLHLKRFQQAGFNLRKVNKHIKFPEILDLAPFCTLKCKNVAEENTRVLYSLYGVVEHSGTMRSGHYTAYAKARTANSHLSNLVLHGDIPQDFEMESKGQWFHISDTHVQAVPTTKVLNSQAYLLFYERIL
How it was run: as §1

Measured: log2 ratio of Biotin-Ahx-Ub-VS probe labelling

O=C(CCl)N1CCC(c2nc3ccccc3o2)CC1
active: UCHL1 -1.65
inactive: OTUD6B -0.508 | OTUD7B -0.632 | PRPF8 -0.0832 | PSMD7 -0.495 | UCHL3 0.054 | UCHL5 -0.349 | USP10 -0.114 | USP15 -0.214 | USP16 0.149
